# High-throughput results deposited in PubChem BioAssay by several laboratories.
# A selection: hits, their analogues and other compounds. The true share with any hit is near 27%.
# CYP2C9 activ = CYP2C9 (human) activation. P11712. recombinant CYP2C9, luciferin-H conversion, luminescence; stronger effect = higher value; factor 1 = untreated enzyme, 0 = blocked. activation factor at 5 µM. 96,000 compounds, 1.4% hits. AID 1024;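 active = activation factor of 2 or more for CYP2C9 at a 5 µM dose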;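 note: 0 = sulfaphenazole-blocked wells and 1 = vehicle-only wells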
# CYP2C9 inh = human CYP2C9 inhibition. P11712. CYP2C9 Supersomes, luciferin-H conversion, luminescence. inhibition, % at 5 µM. 96,000 compounds, 20% hits. AID 777;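 active = blocking of liver enzyme CYP2C9 beyond about 50% at 5 µM, limit read from the data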
# CYP2C19 act = increases human CYP2C19 enzyme activity; recombinant CYP2C19, luciferin-H EGE luminescence; stronger effect = higher value; 0 = fully inhibited enzyme, 1 = untreated enzyme; P33261; activation factor at 5 µM; 96,000 tested, under 10 active;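 active = activation factor of at least 2 at 5 µM in the primary screen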;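 note: 0 = wells with 2.5 mM tranylcypromine and 1 = vehicle-only wells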
# Target sequence (P33261 whole entry, looked up): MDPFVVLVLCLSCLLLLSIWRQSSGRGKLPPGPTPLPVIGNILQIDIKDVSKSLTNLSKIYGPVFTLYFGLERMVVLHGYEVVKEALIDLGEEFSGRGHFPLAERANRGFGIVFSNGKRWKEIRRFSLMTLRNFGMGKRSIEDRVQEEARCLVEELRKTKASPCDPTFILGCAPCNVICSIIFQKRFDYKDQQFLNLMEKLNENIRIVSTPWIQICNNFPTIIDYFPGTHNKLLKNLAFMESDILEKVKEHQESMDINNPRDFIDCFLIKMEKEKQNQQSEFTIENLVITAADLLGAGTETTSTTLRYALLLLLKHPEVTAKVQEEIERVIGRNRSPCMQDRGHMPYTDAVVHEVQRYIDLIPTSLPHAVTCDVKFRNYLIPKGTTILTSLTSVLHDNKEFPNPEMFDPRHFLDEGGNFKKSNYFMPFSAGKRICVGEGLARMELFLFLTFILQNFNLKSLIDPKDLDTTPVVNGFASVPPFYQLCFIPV
# Cav32 inh = human Cav3.2 channel inhibition, primary screen | 100,000 compounds, 4% hits | Cav3.2-expressing cells, Fluo-4 calcium fluorescence FDSS; stronger effect = lower value | O95180 | B-score at 10 µM;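 active = single-dose well whose peak fluorescence ratio is a statistical outlier from its plate by either plate-standardised score or position-corrected B-score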
# CYP2C19 inh = inhibitors of human CYP2C19; CYP2C19 Supersomes, luciferin-H EGE luminescence, 30 min; inhibition, % at 5 µM; 96,000 compounds, 21% hits; AID 778;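 active = CYP2C19 inhibition above a set limit at 5 µM in the primary screen, cut at about 50% in these data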;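 note: plate controls were negative control wells for no effect and 2.5 mM tranylcypromine positive control for full effect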
# An asterisk follows results filed as active; / = not tested or not shown.
SMILES,CYP2C9 activ,CYP2C9 inh,CYP2C19 act,Cav32 inh,CYP2C19 inh
COc1ccc(C[C@H]2CN3C(=NC[C@@H]3Cc3ccc(O)cc3)N2C[C@H](C)NC(=O)c2ccc(C)c(Br)c2)cc1,/,/,/,-2.64,/
CC(=O)c1cccc(NC(=S)NC(=O)C(C)C)c1,0.5,52.3*,0.6,0.542,40.0
O=C(Oc1ccc(Cl)cc1)c1ccc2nccnc2c1,1,-4.4,1,-1.37,2.9
O=C(Cc1cccs1)Nc1ccc(NC(=O)c2ccco2)cc1,0.3,72.3*,0.9,/,12.9
CCCCCCCCC(=O)NC(NC(=S)N1CCOCC1)C(Cl)(Cl)Cl (stereo unspecified),/,/,/,-4.16*,/
Cc1ccc(NC(=S)NNC(=O)c2cn(C)nc2C)cc1,1,3.7,1,-0.538,-0.9
CCN1CC2=C(OC(N)=C(C#N)C2c2ccccc2)/C(=C\c2ccccc2)C1 (stereo unspecified),0.3,65.8*,0.1,-0.842,90.7*
CCOC(=O)c1ccc(NC(=O)NCc2ccncc2)cc1,0.3,73.1*,0.8,0.0311,24.1
CSc1nc(C)c(CCOC(=O)c2cccc(C)c2)c(=O)[nH]1,0.7,26.1,0.9,-0.52,12.8
CNc1ccccc1-n1ccc(-c2ccccc2)n1,0.7,29.0,0.3,-1.15,71.7*
Cn1c(CSc2nc3ccccc3s2)nc2ccccc21,0.2,77.8*,0,-4.74*,98.1*
COc1ccc(O)c(C(=O)c2cnc3onc(C)c3c2)c1,0.6,38.5,0.2,-1.8,83.4*
Cc1sc(NC(=O)CSc2nnc(COc3ccccc3)n2C)c(C#N)c1C,0.9,13.1,0.9,-0.733,10.3
O=C(Nc1nccs1)c1ccc(NC(=O)c2ccco2)cc1,0.5,51.2*,0.8,0.0776,19.6
Cn1c(CSc2nc3ccccc3s2)n[nH]c1=S,0.9,12.7,0.5,1.28,53.6*
COc1cc(CC2COC(c3ccc(O)c(OC)c3)C2COC(C)=O)ccc1O (stereo unspecified),/,/,/,-0.219,/
O/N=C/c1cc(Br)ccc1OCc1ccc(F)cc1,/,/,/,-4.63*,/
O=C(OCn1nnc2ccccc2c1=O)c1ccc2c(=O)n3c(nc2c1)CCC3,0.7,31.0,0.9,0.187,11.2
O=C(c1ccccc1)c1cnc(-c2ccc(Cl)cc2)s1,0.6,37.2,0.7,0.13,34.2
CCOC(=O)Cc1csc(SCC(=O)Nc2sc3c(c2C(N)=O)CCC3)n1,0.5,50.3*,0.7,-1.15,33.6
Cn1ccnc1C(O)c1cc(C(C)(C)C)c(O)c(C(C)(C)C)c1 (stereo unspecified),0.2,76.4*,0.8,0.648,23.6
Cn1c(=O)c2c(nc(CN3CCOCC3)n2CC(O)CO)n(C)c1=O (stereo unspecified),1.1,-7.0,1,0.0602,-3.3
COc1ccc(NS(=O)(=O)c2ccc(-n3nnc4ccccc43)c([N+](=O)[O-])c2)cc1,0.1,92.9*,0.3,-2.03,73.9*
O=C(O)C(CCCCN1C(=O)C2C3C=CC(C3)C2C1=O)N1C(=O)C2C3C=CC(C3)C2C1=O (stereo unspecified),1,4.0,1.1,/,-12.4
O=C(Nc1cccc(C(F)(F)F)c1)c1cccnc1N1CCN(c2ccccc2)CC1,0.5,49.4,0.4,-2.7,57.5*
SMILES,CYP2C9 activ,CYP2C9 inh,CYP2C19 act,Cav32 inh,CYP2C19 inh
COC(=O)C1=C(C(=O)OC)[C@@H]2N(Cc3ccccc3)c3ccccc3[C@@]23C[C@@H](C(=O)OC)N(C(=O)COCc2ccccc2)C3=N1,/,/,/,-0.828,/
O=C(COC(=O)c1ccncc1)Nc1cc(Cl)c(Cl)cc1Cl,0.1,88.2*,0,/,97.5*
COc1ccc(CNC(=O)CN(C(=O)c2ccc(CN3CCOCC3)o2)C2CCCC2)cc1,/,/,/,0.824,/
Cn1c(=O)c2c(nc(Oc3ccccn3)n2C)n(C)c1=O,1,-2.4,1.1,/,-7.2
CCn1c(CNC(=O)c2ccccc2)nc2ccccc21,/,/,/,0.268,/
c1ccc(CCc2nc(-c3ccccn3)no2)cc1,0.9,5.9,0.5,0.365,54.8*
Cc1ccc(C)c(NC(=O)Cn2nnc(C(=O)Nc3c(C)cccc3C)c2N)c1,1,-0.1,1,-1.53,2.3
COc1ccc(CC(=O)N2CC(C)CC(C)C2)cc1 (stereo unspecified),1,-3.2,0.6,1.89,40.6
COC(=O)COc1cccc(-n2cnnn2)c1,0.9,6.0,0.9,0.662,8.0
CCOC(=O)CSc1nc2ccccc2c(=O)n1CC1COc2ccccc2O1 (stereo unspecified),0.9,8.5,1,0.276,3.9
Cc1ccc(-c2cc(-c3ccccc3)c(C#N)c(N)n2)o1,0.9,7.3,0.7,-0.106,32.6
O=C1CCc2cc(S(=O)(=O)N3CCC(C(=O)NC4CCCc5ccccc54)CC3)ccc2N1 (stereo unspecified),0.9,5.4,0.9,0.243,11.8
O=C(Nc1nnc(C2CC2)s1)C1Cc2ccccc2CN1S(=O)(=O)c1cccs1 (stereo unspecified),0.3,67.4*,0,-1.08,100.0*
COc1cc(OC)c(CN2CCCCCCC2)cc1Br,1,0.4,0.6,-0.0508,37.3
COc1cc(NC(=O)Cc2ccccc2OC)cc(OC)c1,0.7,29.6,0.5,1.04,50.9*
CCOC(=O)C(Cc1c[nH]c2ccccc12)NC(=O)CNC(C)=O (stereo unspecified),0.9,5.0,1,-0.404,1.8
CCOc1ccc(NC(=O)CSc2nc3ccccc3c(=O)n2CCNC(C)=O)cc1,0.9,5.9,0.9,0.0383,6.2
Cc1ccc(N)cc1CN1CCCC1=O,0.9,7.0,0.9,/,11.1
COc1cc(/C=c2\sc3nc(-c4ccncc4)nn3c2=O)ccc1OC(C)=O,0.2,76.2*,0.4,/,59.9*
COc1ccccc1Cc1noc(-c2cc(Cl)ccc2OC)n1,2.3*,-133.7,0.5,-0.249,47.5
O=C(NNC(=S)Nc1ccc(F)cc1)c1ccccc1OC(F)F,0.4,58.4*,0.8,1.08,15.6
COc1ccc(Cl)cc1NC(=S)N1CCN(c2ccccn2)CC1,2.5*,-154.4,0.4,0.00547,56.0*
C[N+]1(CC(=O)Nc2ccccc2Cl)CCN(C(=O)c2cccs2)CC1,1.1,-15.0,1.1,0.2,-12.0
CNc1oc(-c2ccc(Cl)cc2)nc1C#N,0.9,10.0,0.7,0.0745,32.5
O=C(O)C1=C[C@@H](c2ccc(Br)cc2)C[C@@H](OCCCCO)O1,/,/,/,1.63,/
CC1(C)CC(=O)CC(C)(C)N1OC(=O)c1ccncc1,0.5,51.7*,0.3,0.398,66.7*
